Test results reported in PubChem BioAssay (NCATS).
Results filed as inconclusive are left out. Active and inactive are the calls of the source. Unless noted, calls follow the shape of the dose curve; as a rule, active = well fitted curve in the direction sought with a large enough effect; inconclusive = small, poorly fitted or top-dose-only effect, or another doubt; inactive = no such curve, though single readings can be large; an effect the other way counts as inactive or inconclusive.

Experiments:
[1] = AP1 Signaling Pathway (AID 357; active = well fitted curve in either direction with a large enough effect, not every such curve was filed as active;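 also: ME-180 reporter cells stimulated with EGF at its EC50 level; % is scaled to controls: 0 for no effect and ±100 for the full control effect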); details: ME-180 AP-1-bla reporter, EGF-induced, beta-lactamase ratio, 5 h; at 7.69 µM (top of the series) unless noted
Outline: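 Titration-series screen for positive or negative modulators of EC50 EGF-induced signaling in ME-180 cells carrying an AP-1-driven beta-lactamase reporter. After 5 hours at 37 degrees Celsius, CCF4 460nm/530nm emission ratio gave %Activity; AC50 values derived.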

[2] = target: Cytochrome P450 1A2 (Homo sapiens) (UniProt P05177); assay: p450-cyp1a2 (AID 410; calls by dose curve;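 also: -100% = full effect of reference inhibitor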)
Outline: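 Human CYP1A2 (20nM) demethylated Luciferin-ME at its Km (100uM) in 100mM KPO4. After 10 min compound preincubation, NADPH regeneration ran the reaction 60 min at room temperature. Luciferin was read by luminescence, normalized to 57 uM furafylline.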

[3] = NFAT Signaling Pathway (AID 444; active = well fitted curve in either direction with a large enough effect, not every such curve was filed as active;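 also: carbachol stimulus at about its EC50 of 1 µM final; % is scaled to controls: 0 for no effect and ±100 for the full control effect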); details: Jurkat NFAT-bla M1, carbachol, beta-lactamase ratio, 5 h; at 7.69 µM (top of the series) unless noted
Outline: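 Jurkat cells with NFAT-driven β-lactamase reporter and co-expressed M1 receptor, stimulated with carbachol (final 1 uM, ~EC50), compound titration, 5 h at 37 °C. CCF4 loaded 1 h at RT; 460/530 nm ratio gave %activity and AC50.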

[4] = Stat Signaling Pathway (AID 446; active = well fitted curve in either direction with a large enough effect, not every such curve was filed as active;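 also: ME-180 cervical cancer cells given 40 pM IL-6 alongside compound; SIE-controlled beta-lactamase reporter measured as 460/530 nm FRET emission ratio; % is scaled to controls: 0 for no effect and ±100 for the full control effect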); details: ME-180 SIE beta-lactamase reporter, IL-6 stimulated, 5 h; at 7.69 µM (top of the series) unless noted
Outline: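 IL-6/STAT signaling read in ME-180 cells via an SIE beta-lactamase reporter. Stimulus was 40 pM IL-6 (its AC50) for 5 hrs, so both activation and inhibition register.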

[5] = target: Glucocorticoid receptor (Homo sapiens) (UniProt P04150); assay: GR-GFP Redistribution (AID 450;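 active = compounds whose dose series gives a full or clear partial fitted curve of increased nuclear translocation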; also: potency is read from the fitted curve at half-maximal effect); details: U2OS GR-GFP nuclear translocation, laser cytometry, 2 h
[6] = target: Glucocorticoid receptor (Homo sapiens) (UniProt P04150); assay: GR-EFC Redistribution (AID 451; calls by dose curve; also: potency is read from the fitted curve at half-maximal effect); details: CHO-K1 GR-EFC translocation, beta-gal luminescence, 2 h
Outline: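 CHO-K1 cells expressing nuclear EA and GR-ED fragments of b-gal; compounds titrated up to 46 uM final, 2 h at 37 C. GR nuclear translocation read as complemented b-gal luminescence after 1 h RT detection.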

[7] = target: 3',5'-cyclic-AMP phosphodiesterase 4B (Homo sapiens) (UniProt Q07343); assay: qHTS Assay for Inhibitors of PDE-IV (AID 607; active = well fitted activation curve with a large enough effect in the main read-out, with a control signal flat, not every such curve was filed as active; also: % of control where 0% means no effect)
Outline: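 Live HEK293 cells with a modified cyclic nucleotide-gated (CNG) channel report intracellular cAMP via membrane-potential dye fluorescence (ex 535/em 590 nm). Endogenous PDE-IV was targeted. Compounds were tested at up to 22.9 uM final; RO 20-1724 100 uM served as control.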

[8] = target: Guanine nucleotide-binding protein G(i) subunit alpha-1 (Homo sapiens) (UniProt P63096); assay: qHTS Assay for Inhibitors of RGS12 GoLoco Motif Activity (Green Fluorophore) (AID 879);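 also: 0% = labeled peptide with Gαi1 and full inhibition = labeled peptide alone without protein; negative values mean loss of peptide binding seen as reduced polarization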
Outline: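 Fluorescence polarization assay: 50 nM Gαi1 with 10 nM FITC-labeled RGS12 GoLoco peptide in 10 mM Tris pH 7.5, 150 mM NaCl, 0.1 mM GDP, 0.05% NP40, 10 min at room temperature with compound.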

[9] = qHTS Assay for Identification of Small Molecule Antagonists for NFkB Signaling Pathway (AID 895; active = well fitted inhibition curve with a large enough effect in the signal ratio, with a control signal flat, not every such curve was filed as active; the % refers to the signal ratio; also: % is scaled to controls: 0 for no effect and ±100 for the full control effect)
Outline: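 ME-180 NFkB-bla cells (beta-lactamase under NFkB response element), plated overnight, treated with compound then 10 pM TNF alpha (about EC50) for 5 hrs at 37 C. LiveBLAzer FRET read at 460/530 nm emission, 405 nm excitation.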

[10] = qHTS Assay for Identification of Small Molecule Agonists for Thrombopoietin (TPO) Signaling Pathway (AID 917); also: % is scaled to controls: 0 for no effect and ±100 for the full control effect
Outline: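 IL-3-dependent murine pro-B Ba/F3 cells, stably transfected with human TPO receptor and GpIIb-promoter luciferase, are incubated 24 hrs at 37 C with test compound and 26 pM TPO; luciferase signal is read after 10 min at room temperature.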

[11] = target: Muscarinic acetylcholine receptor M1 (Rattus norvegicus) (UniProt P08482); assay: qHTS Assay for Antagonists of Acetylcholine Muscarinic M1 Receptor: Kinetic Measurement of Intracellular Calcium Response (AID 943);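 also: Fluo-4 calcium signal as peak divided by basal fluorescence over 4 min; nearly all actives have a fitted effect of over 75% in size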
Outline: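 CHO cells stably expressing rat M1 were loaded with no-wash Fluo-4 dye for 1 h at 37C, pre-incubated 10 min with compound, then challenged with EC80 carbachol (100 nM final); kinetic calcium read 4 min, peak/basal ratio.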

[12] = target: Muscarinic acetylcholine receptor M1 (Rattus norvegicus) (UniProt P08482); assay: qHTS Assay for Antagonists of Acetylcholine Muscarinic M1 Receptor: Measurement of IP-One Response (AID 944); also: nearly all actives have a fitted effect of over 75% in size
Outline: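 CHO cells expressing rat M1 receptor, recovered overnight, were pre-incubated 10 min with compound, then stimulated 30 min with carbachol at EC80 (200 nM) in LiCl-containing buffer, pH 7.4. IP1 accumulation was read by HTRF (620/665 nm).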

[13] = target: Pyruvate kinase PKM (Homo sapiens) (UniProt P14618); assay: qHTS Assay for Activators of Human Muscle Pyruvate Kinase (AID 954; active = well fitted curve in the direction sought with a large enough effect, not every such curve was filed as active;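 also: 0% = uninhibited enzyme and -100% = no enzyme or full thiadiazolimine inhibition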)
Outline: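 Enzyme was run at intermediate activity so both inhibitors and activators could be detected. ATP formed from ADP and PEP by 0.1 nM human PKM2 during a 1 h room-temperature incubation was quantified by coupled luciferase luminescence.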

[14] = target: Alpha-galactosidase A (Homo sapiens) (UniProt P06280); assay: Counterscreen for Glucocerebrosidase Inhibitors: qHTS Assay for Human alpha-Galactosidase at pH 4.5 (AID 992); also: 0% is about no effect
Outline: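 Read-out is 4-methylumbelliferone fluorescence (365 nm excitation, 440 nm emission) after a pH 10 NaOH/glycine stop. Reactions held 2 nM enzyme and 80 uM substrate at pH 4.5 for 20 min at room temperature.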

[15] = target: alpha-glucosidase (Oryza sativa, rice) (UniProt Q653V4); assay: Counterscreen for Glucocerebrosidase Inhibitors: qHTS Assay for Rice alpha-Glucosidase at pH 5.0 (AID 997);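 also: 0% = full activity with enzyme and -100% = basal without enzyme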
Outline: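 Rice alpha-glucosidase (4 nM final) with 400 uM 4-methylumbelliferyl-alpha-D-glucopyranoside in citrate buffer pH 5.0, 20 min at room temperature, stopped at pH 10; fluorescence 365/440 nm, compounds 0.7 nM–77 uM, AC50 from Hill fits.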

[16] = target: Pyruvate kinase (Leishmania mexicana) (UniProt Q27686); assay: qHTS Validation Assay for Inhibitors of Leishmania Mexicana Pyruvate Kinase (AID 945);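 also: 0% = DMSO only neutral control wells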
Outline: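 LmPYK E451W 0.2 nM; 0.5 mM PEP, 0.1 mM ADP, 7 mM MgCl2, 50 mM KCl, imidazole pH 7.2, 0.01% Tween 20, 0.05% BSA; 1 h RT; PKLight luminescence; DMSO-normalized.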

[17] = target: Mitogen-activated protein kinase 10 (Mus musculus) (UniProt Q61831); assay: JNK3 AlphaScreen Assay (AID 530; active = well fitted curve in either direction with a large enough effect, not every such curve was filed as active)
Outline: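 qHTS format: compounds tested as titrations against IL-1beta/TNF-alpha-activated HepG2 lysate JNK3 with biotin-GST-cJun substrate and 10 uM ATP at room temperature. Loss of anti-phospho-cJun AlphaScreen signal indicates inhibition.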

[18] = target: Cytochrome P450 2C9 (Homo sapiens) (UniProt P11712); assay: qHTS Assay for Inhibitors and Substrates of Cytochrome P450 2C9 (AID 883); also: % is scaled to controls: 0 for no effect and ±100 for the full control effect; nearly all actives have a fitted effect of over 60% in size
Outline: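 Signal: luciferase luminescence reporting luciferin produced by CYP2C9. Conditions: 10nM enzyme, Luciferin-H 100uM at KM, 25mM KPO4, 37C, 60 min NADPH-driven reaction. Reference: 57uM sulphaphenazole as 100% inhibition.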

[19] = target: Cytochrome P450 3A4 (Homo sapiens) (UniProt P08684); assay: qHTS Assay for Activators of Cytochrome P450 3A4 (AID 885); also: nearly all actives have a fitted effect of over 65% in size
Outline: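 Quantitative HTS format: compounds preincubated with 20nM human CYP3A4 and Luciferin-PPXE substrate at KM, reaction started by NADPH regeneration, stopped after 60 min, luciferase luminescence read 20 min later.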

Glucocorticoid receptor (Homo sapiens), sequence (P04150 whole entry, looked up, the tested form may be a part): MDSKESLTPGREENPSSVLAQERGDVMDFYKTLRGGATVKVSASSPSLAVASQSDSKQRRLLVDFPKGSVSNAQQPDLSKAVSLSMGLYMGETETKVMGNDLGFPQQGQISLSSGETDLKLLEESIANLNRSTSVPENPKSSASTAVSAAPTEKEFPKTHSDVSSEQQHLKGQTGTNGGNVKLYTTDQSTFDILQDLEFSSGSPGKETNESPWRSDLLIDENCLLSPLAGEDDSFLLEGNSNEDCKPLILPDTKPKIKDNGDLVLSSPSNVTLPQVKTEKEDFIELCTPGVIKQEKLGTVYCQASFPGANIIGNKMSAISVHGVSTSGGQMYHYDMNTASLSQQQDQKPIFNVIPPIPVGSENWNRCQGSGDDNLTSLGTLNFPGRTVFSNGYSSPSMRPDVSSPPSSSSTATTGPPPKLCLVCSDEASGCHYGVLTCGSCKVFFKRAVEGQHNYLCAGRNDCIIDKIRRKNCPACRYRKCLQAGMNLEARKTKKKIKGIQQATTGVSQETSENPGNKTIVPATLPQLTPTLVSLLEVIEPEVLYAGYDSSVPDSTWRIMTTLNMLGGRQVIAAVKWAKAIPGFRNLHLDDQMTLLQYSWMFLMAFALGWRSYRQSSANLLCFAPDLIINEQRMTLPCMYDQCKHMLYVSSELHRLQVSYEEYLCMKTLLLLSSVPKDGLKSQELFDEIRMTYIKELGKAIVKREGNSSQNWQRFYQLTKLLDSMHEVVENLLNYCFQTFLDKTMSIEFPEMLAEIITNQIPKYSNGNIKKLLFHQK
Alpha-galactosidase A (Homo sapiens), sequence (P06280 whole entry, looked up): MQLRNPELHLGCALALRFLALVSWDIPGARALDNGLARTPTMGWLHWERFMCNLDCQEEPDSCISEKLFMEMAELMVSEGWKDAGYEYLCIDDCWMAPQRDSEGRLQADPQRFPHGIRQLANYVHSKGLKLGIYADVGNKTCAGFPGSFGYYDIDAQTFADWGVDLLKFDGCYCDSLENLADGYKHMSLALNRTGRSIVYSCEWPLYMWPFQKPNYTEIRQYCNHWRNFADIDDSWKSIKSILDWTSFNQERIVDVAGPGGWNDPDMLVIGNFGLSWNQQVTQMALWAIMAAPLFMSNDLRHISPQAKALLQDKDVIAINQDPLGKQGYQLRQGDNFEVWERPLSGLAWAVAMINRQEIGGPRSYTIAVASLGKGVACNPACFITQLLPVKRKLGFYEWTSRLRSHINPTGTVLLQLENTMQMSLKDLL
3',5'-cyclic-AMP phosphodiesterase 4B (Homo sapiens), sequence (Q07343 whole entry, looked up): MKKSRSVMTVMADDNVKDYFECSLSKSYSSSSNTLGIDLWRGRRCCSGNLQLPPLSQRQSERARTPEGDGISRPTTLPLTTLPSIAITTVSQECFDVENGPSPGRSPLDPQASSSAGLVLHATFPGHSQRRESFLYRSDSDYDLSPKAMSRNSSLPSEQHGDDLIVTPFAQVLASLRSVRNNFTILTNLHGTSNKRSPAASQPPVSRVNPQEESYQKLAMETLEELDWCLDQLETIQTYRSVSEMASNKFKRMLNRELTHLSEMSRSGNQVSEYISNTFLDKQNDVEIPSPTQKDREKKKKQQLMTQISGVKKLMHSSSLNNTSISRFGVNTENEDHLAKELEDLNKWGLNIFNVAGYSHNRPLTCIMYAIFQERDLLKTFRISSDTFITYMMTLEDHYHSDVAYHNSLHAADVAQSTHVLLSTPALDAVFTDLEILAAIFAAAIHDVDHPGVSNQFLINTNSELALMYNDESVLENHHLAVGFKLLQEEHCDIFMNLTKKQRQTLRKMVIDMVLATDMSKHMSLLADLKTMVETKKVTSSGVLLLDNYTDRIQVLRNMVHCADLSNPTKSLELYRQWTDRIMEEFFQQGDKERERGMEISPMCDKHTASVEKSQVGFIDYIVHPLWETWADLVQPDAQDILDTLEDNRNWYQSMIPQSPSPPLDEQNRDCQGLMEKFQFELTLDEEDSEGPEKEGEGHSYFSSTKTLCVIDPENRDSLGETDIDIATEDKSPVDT
Cytochrome P450 1A2 (Homo sapiens), sequence (P05177 whole entry, looked up): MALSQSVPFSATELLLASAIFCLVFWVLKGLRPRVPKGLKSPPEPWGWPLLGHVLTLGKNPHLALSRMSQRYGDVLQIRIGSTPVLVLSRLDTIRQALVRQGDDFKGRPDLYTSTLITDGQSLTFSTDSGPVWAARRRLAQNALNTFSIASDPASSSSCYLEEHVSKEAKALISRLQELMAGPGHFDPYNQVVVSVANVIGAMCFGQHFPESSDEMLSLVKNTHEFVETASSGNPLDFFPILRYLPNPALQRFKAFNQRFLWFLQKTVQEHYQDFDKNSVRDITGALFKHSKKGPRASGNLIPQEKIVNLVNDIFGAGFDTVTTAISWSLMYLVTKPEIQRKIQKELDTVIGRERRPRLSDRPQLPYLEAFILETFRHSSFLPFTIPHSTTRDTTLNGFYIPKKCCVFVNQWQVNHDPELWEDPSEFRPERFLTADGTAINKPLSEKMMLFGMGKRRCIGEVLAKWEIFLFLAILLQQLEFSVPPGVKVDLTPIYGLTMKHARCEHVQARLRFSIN
Guanine nucleotide-binding protein G(i) subunit alpha-1 (Homo sapiens), sequence (P63096 whole entry, looked up): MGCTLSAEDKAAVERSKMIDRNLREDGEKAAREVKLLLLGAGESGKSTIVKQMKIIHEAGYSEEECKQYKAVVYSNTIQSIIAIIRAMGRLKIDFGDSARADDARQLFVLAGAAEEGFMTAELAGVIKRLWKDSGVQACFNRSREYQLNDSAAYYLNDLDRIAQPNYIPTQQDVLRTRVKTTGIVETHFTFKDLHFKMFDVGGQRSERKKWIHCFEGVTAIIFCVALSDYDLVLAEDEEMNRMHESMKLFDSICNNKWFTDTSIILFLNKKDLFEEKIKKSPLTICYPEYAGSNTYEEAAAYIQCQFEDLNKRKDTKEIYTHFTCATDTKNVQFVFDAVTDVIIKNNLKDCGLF
Pyruvate kinase PKM (Homo sapiens), sequence (P14618 whole entry, looked up): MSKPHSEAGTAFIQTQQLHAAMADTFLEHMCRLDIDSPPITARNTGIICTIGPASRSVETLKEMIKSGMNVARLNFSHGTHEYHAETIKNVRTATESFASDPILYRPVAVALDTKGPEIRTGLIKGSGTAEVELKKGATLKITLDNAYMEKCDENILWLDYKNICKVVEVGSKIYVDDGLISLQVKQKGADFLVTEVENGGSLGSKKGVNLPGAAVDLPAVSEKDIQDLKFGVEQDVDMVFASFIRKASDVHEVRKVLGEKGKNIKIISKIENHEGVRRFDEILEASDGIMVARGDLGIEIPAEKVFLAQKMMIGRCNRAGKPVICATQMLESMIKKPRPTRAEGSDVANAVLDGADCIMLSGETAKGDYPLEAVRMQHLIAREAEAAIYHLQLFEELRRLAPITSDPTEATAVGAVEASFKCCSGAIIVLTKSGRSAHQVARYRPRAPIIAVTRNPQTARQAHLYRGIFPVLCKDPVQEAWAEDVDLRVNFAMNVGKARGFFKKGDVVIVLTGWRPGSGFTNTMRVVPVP
Muscarinic acetylcholine receptor M1 (Rattus norvegicus), sequence (P08482 whole entry, looked up): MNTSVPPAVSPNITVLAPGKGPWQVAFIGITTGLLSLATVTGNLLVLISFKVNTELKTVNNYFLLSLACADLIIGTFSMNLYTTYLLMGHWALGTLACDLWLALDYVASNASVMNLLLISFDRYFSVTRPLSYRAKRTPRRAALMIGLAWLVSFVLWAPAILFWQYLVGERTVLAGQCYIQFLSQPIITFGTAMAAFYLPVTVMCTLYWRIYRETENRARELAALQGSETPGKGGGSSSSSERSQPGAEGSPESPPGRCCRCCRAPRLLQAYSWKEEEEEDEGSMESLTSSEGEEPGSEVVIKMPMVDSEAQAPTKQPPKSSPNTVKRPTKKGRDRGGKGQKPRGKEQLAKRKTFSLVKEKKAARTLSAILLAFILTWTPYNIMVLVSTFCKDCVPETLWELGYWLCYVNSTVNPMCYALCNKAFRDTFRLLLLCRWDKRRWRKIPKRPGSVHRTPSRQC
Pyruvate kinase (Leishmania mexicana), sequence (Q27686 2-499 E452W): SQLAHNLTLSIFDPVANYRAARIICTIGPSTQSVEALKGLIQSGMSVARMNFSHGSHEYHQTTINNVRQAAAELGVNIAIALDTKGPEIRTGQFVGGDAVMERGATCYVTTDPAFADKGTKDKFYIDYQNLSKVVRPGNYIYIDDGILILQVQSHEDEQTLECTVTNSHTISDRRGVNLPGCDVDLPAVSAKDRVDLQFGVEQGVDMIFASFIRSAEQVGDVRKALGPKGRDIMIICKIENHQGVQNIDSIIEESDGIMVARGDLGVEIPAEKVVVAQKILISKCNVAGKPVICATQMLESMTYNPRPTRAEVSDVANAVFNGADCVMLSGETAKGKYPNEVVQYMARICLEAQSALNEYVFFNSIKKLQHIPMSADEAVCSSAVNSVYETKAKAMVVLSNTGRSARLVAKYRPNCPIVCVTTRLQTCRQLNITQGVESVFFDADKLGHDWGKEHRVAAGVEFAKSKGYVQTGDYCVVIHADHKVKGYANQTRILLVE
Cytochrome P450 2C9 (Homo sapiens), sequence (P11712 whole entry, looked up): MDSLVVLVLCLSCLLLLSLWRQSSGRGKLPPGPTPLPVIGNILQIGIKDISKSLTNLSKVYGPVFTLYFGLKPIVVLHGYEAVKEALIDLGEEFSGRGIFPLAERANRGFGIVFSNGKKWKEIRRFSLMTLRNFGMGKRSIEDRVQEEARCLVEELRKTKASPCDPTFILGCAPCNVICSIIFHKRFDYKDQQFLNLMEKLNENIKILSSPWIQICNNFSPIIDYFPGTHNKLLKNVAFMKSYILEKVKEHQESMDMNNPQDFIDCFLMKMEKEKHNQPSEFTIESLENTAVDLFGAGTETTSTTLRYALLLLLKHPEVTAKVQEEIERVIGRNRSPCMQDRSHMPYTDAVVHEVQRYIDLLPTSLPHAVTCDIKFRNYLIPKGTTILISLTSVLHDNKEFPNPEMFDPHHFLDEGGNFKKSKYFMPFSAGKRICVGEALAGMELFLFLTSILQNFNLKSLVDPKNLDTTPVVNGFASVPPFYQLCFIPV

CC1(C)CCC(NC(=O)[C@H](N)CCC(=O)O)CC1
inactive: activity change, negative = inhibition [1] 5.34% [at 38 µM] | Potency [2] | activity change, negative = inhibition [3] 2.47% [at 38 µM] | activity, negative = inhibition [4] -7.41% [at 38 µM] | Potency [5] > 46 µM | Potency [6] > 46 µM | Potency [7] | outcome [8] | Potency [9] | outcome [10] | Potency [11] | Potency [12] | outcome [13] | outcome [14] | Potency [15]

[N-]=[N+]=Nc1ccc(C(=O)CSC[C@@H](NC(=O)CC[C@@H](N)C(=O)O)C(=O)NCC(=O)O)cc1
inactive: activity change, negative = inhibition [1] -0.0447% [at 38 µM] | Potency [2] | activity change, negative = inhibition [3] -3.2% [at 38 µM] | activity, negative = inhibition [4] 10.6% [at 38 µM] | Potency [5] > 46 µM | Potency [6] > 46 µM | Potency [7] | outcome [8] | Potency [9] | outcome [10] | Potency [11] | Potency [12] | outcome [16] | outcome [13] | outcome [14]

C[C@@]12CCC(=O)C=C1CC[C@H]1[C@H]3CC[C@](O)(C(=O)CO)[C@]3(C)CC[C@@H]12
active: Potency [5] 0.114 µM
inactive: activity change, negative = inhibition [1] 16% [at 38 µM] | Potency [2] | activity change, negative = inhibition [3] -2.8% [at 38 µM] | activity, negative = inhibition [4] -40.3% [at 38 µM] | Potency [17] | Potency [7] | Potency [18]

COc1cc([C@H](O)CO)ccc1O
inactive: activity change, negative = inhibition [1] -0.627% [at 38 µM] | Potency [2] | activity change, negative = inhibition [3] 2.95% [at 38 µM] | activity, negative = inhibition [4] 17.1% [at 38 µM] | Potency [5] > 46 µM | Potency [6] > 46 µM | Potency [7] | outcome [8] | Potency [19] | Potency [9] | outcome [10] | Potency [11] | Potency [12] | outcome [16] | outcome [13] | outcome [14] | Potency [15]

OC[C@@H]1O[C@@H](n2cnc3c(N[C@@H]4C[C@@H]5CC[C@H]4C5)ncnc32)[C@@H](O)[C@H]1O
inactive: activity change, negative = inhibition [1] -1.94% [at 38 µM] | Potency [2] | activity change, negative = inhibition [3] 8.03% [at 38 µM] | activity, negative = inhibition [4] 24.8% [at 38 µM] | Potency [5] > 46 µM | Potency [6] > 46 µM | Potency [7] | outcome [8] | Potency [9] | outcome [10] | Potency [11] | Potency [12] | outcome [16] | outcome [13] | outcome [14]
